# The source holds several records for some structures; these can differ, active in one and inactive in another. Activity calls are given as the source filed them. The calls were made as follows: active = hit-call score of the fitted dose curve at least 0.9, where 1 is the maximum; inactive = score below 0.9.
# Assay: CCTE_Shafer_MEA_dev_spike_duration_mean: CCTE's Neural Network Formation Assay for Mean Spike Duration, Shafer Lab (AID 2284051);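 as to AC50: potency for a decrease in mean network spike duration versus DMSO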
# Experimental: CCTE_Shafer_MEA_dev assay is conducted using Axion Biosystems 48 well microelectrode array (MEA) plates and Maestro recording system. Each well of the MEA plate contains a grid of 16 microelectrodes embedded in the culture surface. Electrically active cells, such as neurons, can be cultured over the electrodes, and electrical activity in these cells can be recorded extracellularly. The spontaneous firing of neurons is captured from each electrode on a microsecond timescale providing both temporally and spatially precise data. […] The CCTE_Shafer_MEA_dev assay uses primary cultures of rat cortical neurons. Recordings are made on days post-plating 5, 7, 9 and 12. As these cultures mature over time, neural networks develop functional activity and form cohesive networks in which electrical activity can be highly coordinated. CCTE_Shafer_MEA_dev_spike_duration_mean is 1 of 19 assay components of the CCTE_Shafer_MEA_dev assay. It measures the average duration of network spikes (temporally-clustered groups of action potential firing across multiple electrodes) during a recording in a microelectrode array (MEA) using Axion Biosystems Maestro 768 channel amplifier with the AxIS adaptive spike detector. To collapse across multiple recordings made on days post-plating 5, 7, 9 and 12, the trapezoidal area-under-the-curve of the component is calculated.Data from the assay component CCTE_Shafer_MEA_dev_spike_duration_mean was analyzed into 1 assay endpoint. This assay endpoint, CCTE_Shafer_MEA_dev_spike_duration_mean, was analyzed in the negative analysis fitting direction relative to DMSO as the negative control and baseline of activity. Using a type of functional reporter, gain or loss-of-signal activity can be used to understand electrical activity.
# On the day prior to culture, each well was coated thoroughly with 150 uL of 0.05% polyethyleneimine (PEI, Sigma Cat P3143) in 50 mM HEPES (Sigma Cat H7523) at a pH of 8. The plate was incubated at 37C for one hour. PEI was rinsed out with 500 uL of sterile water three times. Plates were stored at 4C until the day of culture. This culture was plated at a seeding density of 1.5 x 10^5 cells/well on a 48-well MEA plate, prepared as described above. Cells were administered via a 25 uL media/laminin ([…]; Sigma Cat L2020-1MG) drop directly onto the microelectrode array, as adding the cells with the laminin results in better attachment than pre-coating with laminin. After 2 hours, an additional 475 uL of cortical media was added and the cells returned to the incubator. Exposure starts at day 0 of plating and is continued over twelve days of network development until the experiment is terminated. Cells are fed with fresh medium on DIV 5 and 9, following the recordings on those days. The entire volume of media in the well is exchanged and any vehicle or compound treatment is renewed. Complete details are found in OP-NHEERL/ISTD/SBB/TJS/2015-03-r0 (available on request, email shafer.tim@epa.gov). Measurement of the electrical activity is non-invasive, and recordings can be made from the same plate over multiple different days of the culture. In cortical neurons, this allows for the measurement of extracellular action potentials over the period during which networks form in the MEA plate.
Compound,outcome,AC50
CC1(C)S[C@@H]2[C@H](NC(=O)COc3ccccc3)C(=O)N2[C@H]1C(=O)O,inactive,
COC(F)(F)C(F)(C(F)(F)F)C(F)(F)F,inactive,
CN(C)c1ccc(C(=N)c2ccc(N(C)C)cc2)cc1,,2.42 µM (active)
Nc1ncn([C@@H]2O[C@H](CO)[C@@H](O)[C@H]2O)c(=O)n1,inactive,4.17 µM (active)
CC=CC(F)(F)C(F)(F)C(F)(F)F,inactive,
c1ccc2c(c1)ccc1cc3c(ccc4ccccc43)cc12,inactive,
CCOC(F)(F)C(F)(F)C(F)(F)C(F)(F)F,inactive,
FC(F)=C(F)OC(F)(F)C(F)(F)C(F)(F)F,inactive,
N[C@H]1C(O)O[C@H](CO)[C@H](O)[C@@H]1O (stereo not given in full),,25.3 µM (active)

# Reference: PubChem BioAssay (EPA / NIEHS)
